# Shown are actives, neighbours in structure and some others; about 1.2% of the full set was active somewhere.
# Gli-Sufu antag: blocks Gli-Sufu signaling in a luciferase reporter; inhibition, % at 5 µM; AID 588413; hit rate 0.74% among 340,000; Sufu-KO-LIGHT fibroblasts, Gli luciferase reporter luminescence;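 active means inhibition above about 55%, limit read from the data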;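 further: 0% = DMSO-treated cells and 100% = wells with medium but no cells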
# NCOA1 inh: inhibitors of human steroid receptor coactivator 1 (SRC1); Q15788; HEK293 GAL4-SRC1 luciferase reporter, luminescence; inhibition, % at 3.6 µM; hit rate 0.12% among 360,000; AID 588354;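 active means inhibition above the campaign mean plus 3 SD, with each screening campaign given its own cutoff, cut at about 60% in these data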;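 further: 0% = DMSO treated cells and 100% = gossypol at 36 µM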
# NR5A2 inv ag: inverse agonists of human LRH-1 (NR5A2); O00482; HEK293T StAR-luciferase reporter, LRH-1 transfected, 24 h; inhibition, % at 3.6 µM; hit rate 0.13% among 360,000;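 active means inhibition above the mean inhibition of all tested compounds plus 3 SD, cut at about 73% in these data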;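 further: 0% = DMSO wells and 100% = reporter-only cells lacking LRH-1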
# NCOA3 inh: inhibits human SRC3 coactivator | inhibition, % at 3.6 µM | hit rate 0.17% among 360,000 | HEK293 GAL4-SRC3 luciferase reporter, luminescence | AID 588352 | Q9Y6Q9;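 active means inhibition above a per-campaign cutoff, the mean of all compounds plus 3 SD, cut at about 60% in these data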;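 further: 0% = DMSO-treated cells and 100% = gossypol-treated cells at 36 µM; higher means less SRC3-driven luciferase light from the GAL4 reporter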
# Target sequence (Q9Y6Q9 whole entry, looked up, the tested form may be a part): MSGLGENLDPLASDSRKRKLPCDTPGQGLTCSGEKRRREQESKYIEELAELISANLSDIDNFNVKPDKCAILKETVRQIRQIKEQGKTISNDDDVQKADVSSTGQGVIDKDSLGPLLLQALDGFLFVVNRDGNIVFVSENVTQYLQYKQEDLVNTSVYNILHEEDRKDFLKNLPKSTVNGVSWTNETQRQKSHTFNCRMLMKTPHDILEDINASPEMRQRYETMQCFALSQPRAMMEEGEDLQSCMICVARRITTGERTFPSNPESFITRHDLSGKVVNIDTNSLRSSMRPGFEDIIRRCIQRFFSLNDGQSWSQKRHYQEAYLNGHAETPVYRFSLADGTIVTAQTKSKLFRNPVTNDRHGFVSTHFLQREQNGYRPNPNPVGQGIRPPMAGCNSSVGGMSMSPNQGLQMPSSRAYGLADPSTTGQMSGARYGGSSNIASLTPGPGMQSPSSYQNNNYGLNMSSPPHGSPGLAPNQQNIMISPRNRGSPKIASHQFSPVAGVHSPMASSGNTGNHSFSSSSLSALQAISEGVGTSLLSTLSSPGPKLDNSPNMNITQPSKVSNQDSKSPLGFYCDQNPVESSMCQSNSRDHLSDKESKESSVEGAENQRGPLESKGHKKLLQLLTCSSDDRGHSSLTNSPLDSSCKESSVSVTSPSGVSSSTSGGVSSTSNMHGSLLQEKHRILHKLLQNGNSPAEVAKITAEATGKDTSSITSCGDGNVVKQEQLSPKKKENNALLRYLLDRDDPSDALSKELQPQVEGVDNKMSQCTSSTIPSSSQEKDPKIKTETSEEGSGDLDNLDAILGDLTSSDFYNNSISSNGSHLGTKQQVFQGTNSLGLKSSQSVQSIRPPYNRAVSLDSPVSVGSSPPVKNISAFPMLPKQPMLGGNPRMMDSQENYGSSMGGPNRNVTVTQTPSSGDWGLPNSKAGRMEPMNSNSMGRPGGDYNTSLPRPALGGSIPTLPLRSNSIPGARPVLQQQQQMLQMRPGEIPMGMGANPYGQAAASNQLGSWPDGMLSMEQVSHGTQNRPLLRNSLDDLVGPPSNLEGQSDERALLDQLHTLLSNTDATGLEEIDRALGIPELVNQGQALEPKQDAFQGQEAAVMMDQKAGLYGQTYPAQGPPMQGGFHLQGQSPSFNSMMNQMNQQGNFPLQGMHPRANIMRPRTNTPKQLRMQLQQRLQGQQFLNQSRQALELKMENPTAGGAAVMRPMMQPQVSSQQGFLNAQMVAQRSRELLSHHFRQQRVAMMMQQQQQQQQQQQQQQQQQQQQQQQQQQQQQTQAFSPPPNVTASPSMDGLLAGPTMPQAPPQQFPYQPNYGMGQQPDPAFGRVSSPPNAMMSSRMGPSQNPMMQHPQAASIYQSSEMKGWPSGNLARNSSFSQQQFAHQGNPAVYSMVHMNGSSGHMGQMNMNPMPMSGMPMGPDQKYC
# SRC2 inh: inhibits human steroid receptor coactivator 2. Q15596. HEK293 GAL4-SRC2 luciferase reporter, luminescence. inhibition, % at 9 µM. hit rate 0.17% among 370,000;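 active means inhibition above the mean inhibition of all tested compounds plus 3 SD, set per campaign, cut at about 52% in these data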;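 further: 0% = DMSO treated cells and 100% = cells given Gossypol at 36 µM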
# COUP-TFII inh: blocks human COUP-TFII nuclear receptor. P24468. AID 686940. inhibition, % at 8.6 µM. HEK293T NGFI-A luciferase reporter, luminescence. hit rate 0.7% among 370,000;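 active means inhibition above a per-plate cutoff, mean inhibition of test wells between control levels plus 3 SD, cut at about 38% in these data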;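 further: cells cotransfected with COUP-TFII expression vector driving the NGFI-A reporter; 0% = median of COUP-TF2 test wells and 100% = reporter-only cells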
# Gli-Sufu confirm: Gli-SUFU antagonism confirmation, single concentration. shares compounds with Gli-Sufu antag. Sufu-KO-LIGHT cells, Gli luciferase reporter, luminescence. inhibition, % at 5 µM. hit rate 40% among 2,500. AID 602428;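 active means mean inhibition at 5 µM reaching about 45%, limit read from the data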;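 further: plate controls were DMSO-treated cells for no effect and wells lacking cells for full effect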
# SufuKO cytotox: counter-screen for Gli-SUFU antagonists: cytotoxicity; cytotoxicity, % at 5 µM; shares compounds with Gli-Sufu antag; Sufu-KO-LIGHT cells cytotoxicity, ATP luminescence; hit rate 32% among 2,500;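 active means mean cytotoxicity at 5 µM above about 25%, limit read from the data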;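 further: cells exposed to compound overnight for roughly 16 to 18 hours; plate controls were DMSO wells with cells for no effect and medium without cells for full effect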
# Wnt3a counter: Wnt3a reporter inhibition counter-screen | shares compounds with Gli-Sufu antag | Wnt-LIGHT cells, Wnt3a-driven luciferase reporter, luminescence | inhibition, % at 6.25 µM | hit rate 20% among 2,500 | AID 651995;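 active means mean inhibition above about 25%, limit read from the data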
# Gal4-VP16 ctr: inhibits VP16 reporter, flagging COUP-TFII antagonist hits | shares compounds with COUP-TFII inh | HEK293 Gal4-VP16 luciferase reporter, luminescence | inhibition, % at 8.5 µM | hit rate 25% among 2,500 | AID 687007; in the data active means inhibition above about 13%
# COUP-TFII conf: confirmation of human COUP-TFII (NR2F2) inhibitors. inhibition, % at 8.5 µM. AID 687008. HEK293 NGFI-A luciferase reporter, luminescence. hit rate 45% among 2,500. shares compounds with COUP-TFII inh;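 active means mean inhibition over three repeats above a set limit taken from the earlier primary screen, cut at about 38% in these data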;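 further: 100% = cells given the luciferase reporter alone without the COUP-TF2 vector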
# The depositor's hits bear a star; . = no result shown.
SMILES,Gli-Sufu antag,NCOA1 inh,NR5A2 inv ag,NCOA3 inh,SRC2 inh,COUP-TFII inh,Gli-Sufu confirm,SufuKO cytotox,Wnt3a counter,others
CCOc1cccc(=NC2CCCCC2)c2c(C)n(C)c(C)c12,86*,15,3,26,21,0,89*,44*,4,
COP(=O)(C#Cc1ccccc1)C(O)c1ccc(Br)cc1 (configuration not stated),2,1,9,9,-11,-9,.,.,.,
O=C(C(=O)N1CCOCC1)c1cn(CCCOc2ccccc2)c2ccccc12,-11,-13,1,19,-15,4,.,.,.,
CC1CC(C)CC(C)C(O)C(C#N)=CC=CCC(C2CCCC2C(=O)O)OC(=O)CC(O)C(C)C1 (configuration not stated),87*,94*,98*,94*,76*,84*,.,.,.,Gal4-VP16 ctr=23*;COUP-TFII conf=80*
N#CC(C#N)=Cc1ccc(O)c(O)c1,-10,5,-11,5,-30,-16,.,.,.,
CN1Cc2cnnn2-c2ccccc2C1C#N (configuration not stated),-19,4,19,0,4,0,.,.,.,
O=C(CCn1nc(-c2ccc(Cl)cc2)ccc1=O)N1CCC2(CC1)OCCO2,5,0,23,2,20,13,.,.,.,
Cn1cccc1/C=C1/C(=O)NC(=O)N(Cc2ccccc2)C1=O,53,-9,9,-21,6,9,45*,38*,26*,
Cc1nn(CC(=O)N2CCC3(CC2)OCCO3)c(=O)c2cc3ccccc3n12,-14,-2,10,8,-3,1,.,.,.,
COC(=O)c1ccc(NC(=O)CSc2nc3ccc(N4C(=O)C5C6C=CC(C6)C5C4=O)cc3s2)cc1 (configuration not stated),18,-15,39,34,50,64*,.,.,.,Gal4-VP16 ctr=-25;COUP-TFII conf=37
CCOC(=O)[C@]12Cc3cc(OC)ccc3[C@H]1N(C)C(=O)c1cc(OC)ccc12,.,.,17,.,11,15,.,.,.,
CCN(CC)C1=NC(=[N+](CC)CC)c2ccccc21,79*,40,55,27,31,45*,80*,27*,39*,Gal4-VP16 ctr=12;COUP-TFII conf=52*
CCOP(=O)(Cc1cc(C(C)=O)c(C)o1)OCC,68*,2,-3,7,-7,12,11,5,-6,
CC(=O)c1cn(CCCOc2ccccc2)c2ccccc12,50,-14,8,15,-2,45*,19,7,-8,Gal4-VP16 ctr=-7;COUP-TFII conf=10
Cc1cccc(N2C(=O)NC(=O)/C(=C\c3cc(C)n(-c4sc5c(c4C#N)CCCC5)c3C)C2=O)c1C,58*,3,-10,-12,17,15,50*,34*,-31,
Cc1ccc(-c2cc(-c3ccc(C)cc3)[n+](C)o2)cc1,83*,49,66,54,-6,69*,86*,30*,36*,Gal4-VP16 ctr=6;COUP-TFII conf=56*
COc1cc2c3c(c1OC)Oc1ccc(cc1)C[C@H]1c4c(cc(OC)c(OC)c4Oc4ccc(cc4)C[C@@H]3N(C)CC2)CCN1C,65*,-12,0,2,15,2,20,-5,-1,
COC(=O)C1C(c2ccc(I)cc2)CC2CCC1N2C (configuration not stated),.,.,.,.,14,-3,.,.,.,
CCCCn1nnnc1C(CCc1ccccc1)N1CCC2(CC1)C(=O)NCN2c1ccccc1 (configuration not stated),.,17,-5,19,-54,-3,.,.,.,
N#C/C=C/C#N,25,-18,14,12,20,5,.,.,.,

# Screening data as filed in PubChem BioAssay.
